In paper PMC7862700, “An all-to-all approach to the identification of sequence-specific readers for epigenetic DNA modifications on cytosine” one finds binding signal data, which are given here for seven sequences.

What all share (assay): DAPPL (digital affinity profiling via proximity ligation, sequencing); 10 mM Tris-HCl pH 7.5, 50 mM NaCl, 1 mM DTT, 4% glycerol, room temperature, 30 min; GST-TFs on glutathione beads, 16-mer random dsDNA library, 0.1% formaldehyde crosslink after washing; high values mean tight binding
Common to all, as to conditions: protein: recombinant; tags: N-terminal GST; dsDNA, one strand shown

Experiment [1] deals with T1, FLI1 (Homo sapiens, UniProt Q01543 1-452).
T1 sequence: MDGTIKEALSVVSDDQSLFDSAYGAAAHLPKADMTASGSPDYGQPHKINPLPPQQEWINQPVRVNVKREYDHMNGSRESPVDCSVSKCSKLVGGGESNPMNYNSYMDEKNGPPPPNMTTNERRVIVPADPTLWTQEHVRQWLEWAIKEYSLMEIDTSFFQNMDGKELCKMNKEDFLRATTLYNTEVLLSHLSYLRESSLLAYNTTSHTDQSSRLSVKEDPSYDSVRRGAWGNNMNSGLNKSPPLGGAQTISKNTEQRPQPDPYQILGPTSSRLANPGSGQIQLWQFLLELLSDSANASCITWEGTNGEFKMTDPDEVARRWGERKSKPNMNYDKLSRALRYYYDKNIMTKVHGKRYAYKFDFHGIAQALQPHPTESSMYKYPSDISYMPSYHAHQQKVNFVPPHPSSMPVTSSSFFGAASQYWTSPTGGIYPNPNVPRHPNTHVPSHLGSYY
The gist of the method:
(§1)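 Binding signal is given per hexamer as its read frequency for a factor divided by its frequency in the tag-only sample. GST-fused human transcription factors were expressed in yeast, captured on glutathione beads, barcoded with DNA and pooled with that sample, then incubated with 200 nmole of a 16-mer random double-stranded DNA library in Tris/NaCl/DTT/glycerol buffer for 30 min at room temperature. The pools were then washed, crosslinked, proximity-ligated, amplified by PCR and sequenced on an Illumina NextSeq500.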

In experiment [2] the target is T2, ELK1 (Homo sapiens, UniProt P19419 1-428).
T2 sequence: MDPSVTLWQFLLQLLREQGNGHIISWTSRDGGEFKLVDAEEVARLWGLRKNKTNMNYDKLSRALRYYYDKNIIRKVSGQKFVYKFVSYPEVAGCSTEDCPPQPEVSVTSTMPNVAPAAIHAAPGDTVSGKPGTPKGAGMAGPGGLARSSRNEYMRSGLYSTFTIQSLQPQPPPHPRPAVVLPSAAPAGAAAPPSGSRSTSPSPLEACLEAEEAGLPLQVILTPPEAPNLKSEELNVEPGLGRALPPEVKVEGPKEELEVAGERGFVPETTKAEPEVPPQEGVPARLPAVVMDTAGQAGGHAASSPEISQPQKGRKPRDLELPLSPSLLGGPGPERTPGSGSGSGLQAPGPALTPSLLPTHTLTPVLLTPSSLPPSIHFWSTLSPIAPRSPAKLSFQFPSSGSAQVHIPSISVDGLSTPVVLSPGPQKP
Put shortly: as §1

Experiment [3] concerns the target T3, GABPA (Homo sapiens, UniProt Q06546 1-454).
T3 sequence: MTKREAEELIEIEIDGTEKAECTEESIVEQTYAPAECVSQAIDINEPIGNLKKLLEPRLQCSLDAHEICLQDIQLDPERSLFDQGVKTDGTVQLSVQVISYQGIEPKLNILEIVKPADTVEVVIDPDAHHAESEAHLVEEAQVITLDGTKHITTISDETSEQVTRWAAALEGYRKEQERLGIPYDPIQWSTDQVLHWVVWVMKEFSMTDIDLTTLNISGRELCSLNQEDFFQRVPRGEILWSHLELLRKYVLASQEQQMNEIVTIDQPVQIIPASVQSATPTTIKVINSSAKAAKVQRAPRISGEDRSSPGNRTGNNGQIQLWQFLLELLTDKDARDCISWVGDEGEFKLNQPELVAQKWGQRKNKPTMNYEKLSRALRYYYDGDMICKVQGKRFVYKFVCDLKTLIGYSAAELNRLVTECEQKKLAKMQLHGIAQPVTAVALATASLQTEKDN
The gist of the method:
as §1

The target in experiment [4] is T4, ERG (Homo sapiens, UniProt P11308 1-479).
T4 sequence: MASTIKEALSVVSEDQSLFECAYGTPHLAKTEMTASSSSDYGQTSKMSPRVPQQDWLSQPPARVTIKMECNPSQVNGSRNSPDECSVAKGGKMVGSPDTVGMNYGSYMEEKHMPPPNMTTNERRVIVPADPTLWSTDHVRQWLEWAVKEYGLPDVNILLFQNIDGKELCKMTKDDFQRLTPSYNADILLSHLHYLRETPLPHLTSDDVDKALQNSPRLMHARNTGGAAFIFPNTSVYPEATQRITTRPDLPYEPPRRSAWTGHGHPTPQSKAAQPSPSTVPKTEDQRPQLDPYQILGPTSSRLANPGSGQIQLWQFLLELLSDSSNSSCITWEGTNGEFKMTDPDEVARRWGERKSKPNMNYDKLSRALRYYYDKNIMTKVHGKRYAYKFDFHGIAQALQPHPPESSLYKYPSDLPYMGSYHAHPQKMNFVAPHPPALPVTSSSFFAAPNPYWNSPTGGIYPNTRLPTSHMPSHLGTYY
Put shortly:
as §1

Experiment [5] has as its target ELF1 (Homo sapiens, UniProt P32519 1-619). The gist of the method: as §1
Experiment [6] concerns the target T5, EHF (Homo sapiens, UniProt Q9NZC4 1-300).
T5 sequence: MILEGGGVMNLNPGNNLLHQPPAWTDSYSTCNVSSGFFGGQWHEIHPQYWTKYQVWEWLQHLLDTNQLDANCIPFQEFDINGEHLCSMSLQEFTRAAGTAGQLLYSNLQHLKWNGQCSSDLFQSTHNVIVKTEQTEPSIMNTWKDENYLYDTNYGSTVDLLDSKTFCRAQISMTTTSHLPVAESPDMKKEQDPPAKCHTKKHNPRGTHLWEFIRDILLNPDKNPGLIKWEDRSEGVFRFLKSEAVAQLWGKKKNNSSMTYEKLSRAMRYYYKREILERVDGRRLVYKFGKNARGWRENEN
Put shortly: as §1

The target of experiment [7] is SPI1 (Homo sapiens, UniProt P17947 1-270). Put shortly: as §1
For experiment [8], the target named is SPIB (Homo sapiens, UniProt Q01892 1-262). Put shortly: as §1
The target in experiment [9] is T6, ELK3 (Homo sapiens, UniProt P41970 1-407).
T6 sequence: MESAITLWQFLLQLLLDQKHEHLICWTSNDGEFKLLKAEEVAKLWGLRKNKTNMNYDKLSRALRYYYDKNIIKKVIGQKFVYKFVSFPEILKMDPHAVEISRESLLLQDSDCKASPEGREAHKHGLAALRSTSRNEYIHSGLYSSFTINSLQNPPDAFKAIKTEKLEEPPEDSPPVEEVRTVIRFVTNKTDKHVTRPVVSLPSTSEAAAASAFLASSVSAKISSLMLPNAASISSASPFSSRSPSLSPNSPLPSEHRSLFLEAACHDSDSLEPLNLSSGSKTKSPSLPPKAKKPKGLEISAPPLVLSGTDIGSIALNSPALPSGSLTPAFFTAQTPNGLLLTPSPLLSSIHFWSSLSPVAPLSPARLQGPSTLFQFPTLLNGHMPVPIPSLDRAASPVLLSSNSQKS
Put shortly: as §1

SPIB, sequence (Q01892 whole entry): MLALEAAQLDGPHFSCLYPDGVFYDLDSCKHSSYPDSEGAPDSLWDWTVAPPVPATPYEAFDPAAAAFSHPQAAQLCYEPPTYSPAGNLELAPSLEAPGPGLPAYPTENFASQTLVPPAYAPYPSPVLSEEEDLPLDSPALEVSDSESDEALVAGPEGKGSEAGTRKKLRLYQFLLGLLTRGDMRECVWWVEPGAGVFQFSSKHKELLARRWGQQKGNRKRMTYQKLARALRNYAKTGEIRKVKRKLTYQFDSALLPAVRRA
ELF1, sequence (P32519 whole entry): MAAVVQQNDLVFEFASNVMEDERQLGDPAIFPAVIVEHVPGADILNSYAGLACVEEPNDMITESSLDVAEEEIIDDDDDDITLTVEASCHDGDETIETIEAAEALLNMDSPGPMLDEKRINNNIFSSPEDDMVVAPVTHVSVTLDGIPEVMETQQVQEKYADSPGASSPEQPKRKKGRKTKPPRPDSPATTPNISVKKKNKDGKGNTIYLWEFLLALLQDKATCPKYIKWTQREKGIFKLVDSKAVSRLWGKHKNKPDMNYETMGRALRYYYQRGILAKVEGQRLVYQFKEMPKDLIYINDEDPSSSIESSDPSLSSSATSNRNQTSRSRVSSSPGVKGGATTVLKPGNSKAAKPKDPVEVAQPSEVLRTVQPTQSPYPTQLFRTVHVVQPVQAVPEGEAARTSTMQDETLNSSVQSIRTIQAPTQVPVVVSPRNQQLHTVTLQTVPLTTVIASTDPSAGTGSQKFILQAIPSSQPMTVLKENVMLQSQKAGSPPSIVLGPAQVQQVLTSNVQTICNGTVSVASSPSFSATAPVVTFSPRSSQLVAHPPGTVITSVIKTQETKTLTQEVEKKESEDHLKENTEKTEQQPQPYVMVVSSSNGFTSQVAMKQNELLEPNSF

As to CCGATT, the binding signal in [1] is 1.42 fold enrichment (6-mer frequency, TF over GST control); in experiment [2], 1.35 fold enrichment (6-mer frequency, TF over GST control); in [3], 1.32 fold enrichment (6-mer frequency, TF over GST control); in [4], 1.34 fold enrichment (6-mer frequency, TF over GST control); in [5] it was 1.36 fold enrichment (6-mer frequency, TF over GST control); in experiment [6] it was 1.4 fold enrichment (6-mer frequency, TF over GST control). Moreover, the binding signal was 1.31 fold enrichment (6-mer frequency, TF over GST control) in experiment [7]; 1.4 fold enrichment (6-mer frequency, TF over GST control) in experiment [8]; 1.29 fold enrichment (6-mer frequency, TF over GST control) in [9].

Turning to AAATCA, the binding signal in experiment [1] was 1.12 fold enrichment (6-mer frequency, TF over GST control); in experiment [2], 1.19 fold enrichment (6-mer frequency, TF over GST control); in [3], 1.19 fold enrichment (6-mer frequency, TF over GST control); in experiment [4] it was 1.18 fold enrichment (6-mer frequency, TF over GST control); in experiment [5], 1.21 fold enrichment (6-mer frequency, TF over GST control); in experiment [6] it was 1.25 fold enrichment (6-mer frequency, TF over GST control). In addition, the binding signal was 1.26 fold enrichment (6-mer frequency, TF over GST control) in experiment [7]; 1.2 fold enrichment (6-mer frequency, TF over GST control) in experiment [8]; 1.18 fold enrichment (6-mer frequency, TF over GST control) in experiment [9].

TCCCCC: the binding signal is 1.59 fold enrichment (6-mer frequency, TF over GST control) in experiment [1]; 1.54 fold enrichment (6-mer frequency, TF over GST control) in experiment [2]; 1.44 fold enrichment (6-mer frequency, TF over GST control) in [3]; 1.48 fold enrichment (6-mer frequency, TF over GST control) in [4]; 1.58 fold enrichment (6-mer frequency, TF over GST control) in experiment [5]; 1.52 fold enrichment (6-mer frequency, TF over GST control) in experiment [6]. Also, the binding signal is 1.46 fold enrichment (6-mer frequency, TF over GST control) in experiment [7]; 1.53 fold enrichment (6-mer frequency, TF over GST control) in experiment [8]; 1.27 fold enrichment (6-mer frequency, TF over GST control) in [9].

For GCACTT, the binding signal in experiment [1] is 1.61 fold enrichment (6-mer frequency, TF over GST control); in experiment [2], 2 fold enrichment (6-mer frequency, TF over GST control); in experiment [3], 1.87 fold enrichment (6-mer frequency, TF over GST control); in experiment [4], 1.93 fold enrichment (6-mer frequency, TF over GST control); in [5], 1.77 fold enrichment (6-mer frequency, TF over GST control); in experiment [6] it was 1.79 fold enrichment (6-mer frequency, TF over GST control). Besides, the binding signal was 2.23 fold enrichment (6-mer frequency, TF over GST control) in experiment [7]; 1.7 fold enrichment (6-mer frequency, TF over GST control) in experiment [8]; 1.99 fold enrichment (6-mer frequency, TF over GST control) in [9].

As to TTTTCT, the binding signal in experiment [1] was 1.31 fold enrichment (6-mer frequency, TF over GST control); in experiment [2] it was 1.29 fold enrichment (6-mer frequency, TF over GST control); in experiment [3], 1.27 fold enrichment (6-mer frequency, TF over GST control); in experiment [4] it was 1.34 fold enrichment (6-mer frequency, TF over GST control); in experiment [5], 1.29 fold enrichment (6-mer frequency, TF over GST control); in experiment [6], 1.46 fold enrichment (6-mer frequency, TF over GST control). The binding signal in [7] was 1.45 fold enrichment (6-mer frequency, TF over GST control); in [8], 1.18 fold enrichment (6-mer frequency, TF over GST control); in [9], 1.31 fold enrichment (6-mer frequency, TF over GST control).

Consider TACTCT, for which the binding signal in experiment [1] is 1.37 fold enrichment (6-mer frequency, TF over GST control); in experiment [2] it was 1.5 fold enrichment (6-mer frequency, TF over GST control); in [3], 1.52 fold enrichment (6-mer frequency, TF over GST control); in [4] it was 1.34 fold enrichment (6-mer frequency, TF over GST control); in [5] it was 1.42 fold enrichment (6-mer frequency, TF over GST control); in [6] it was 1.45 fold enrichment (6-mer frequency, TF over GST control). Besides, the binding signal was 1.44 fold enrichment (6-mer frequency, TF over GST control) in [7]; 1.33 fold enrichment (6-mer frequency, TF over GST control) in [8]; 1.56 fold enrichment (6-mer frequency, TF over GST control) in experiment [9].

On to GTTAAC, for which the binding signal in [1] is 1.04 fold enrichment (6-mer frequency, TF over GST control); in [2] it was 1.22 fold enrichment (6-mer frequency, TF over GST control); in experiment [3], 1.13 fold enrichment (6-mer frequency, TF over GST control); in [4], 1.15 fold enrichment (6-mer frequency, TF over GST control); in experiment [5], 1.14 fold enrichment (6-mer frequency, TF over GST control); in experiment [6] it was 1.11 fold enrichment (6-mer frequency, TF over GST control). Further, the binding signal in experiment [7] is 1.15 fold enrichment (6-mer frequency, TF over GST control); in experiment [8], 1.12 fold enrichment (6-mer frequency, TF over GST control); in experiment [9] it was 1.23 fold enrichment (6-mer frequency, TF over GST control).
